In PubChem BioAssay AID1860 (The Scripps Research Institute Molecular Screening Center, 2009):
This is one part of the list. A number with no mark means an inactive call. Active and inactive are the calls of the source. Rule as the data show it: active = inhibition above about 8%; inactive = the rest.

These compounds were tested on VIM-2 metallo-beta-lactamase [Pseudomonas aeruginosa] (assay: P. aeruginosa VIM-2 enzyme inhibition – biochemical, epi-absorbance, HTS, confirmation (AID 1860;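 also: 0% = enzyme with vehicle and 100% = no enzyme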)). Conditions: purified VIM-2 enzyme, nitrocefin absorbance; at 5.6 µM; hits give high values.

| Structure (SMILES) | inhibition |
| --- | --- |
| NC(=O)c1ccc(NC(=O)COC(=O)c2c3c(nc4ccccc24)/C(=C\c2ccc4c(c2)OCO4)CCC3)cc1 | -0.41% |
| Cc1cc2nc3c(=O)n(Cc4ccccc4)c(=O)[nH]c3nc2cc1N | 16.6% (active) |
| Cc1nn(C)cc1N1C(=O)c2cccc3c(N)ccc(c23)C1=O | 35.2% (active) |
| COc1cc(/C=C2/SC(=S)N(Cc3ccccc3)C2=O)cc(OC)c1O | 13.7% (active) |
| CN1C(=O)c2cccc3c(N)ccc(c23)C1=O | 48.4% (active) |
| Oc1ccc2ccc3cccc[n+]3c2c1 | 30.2% (active) |
| C/C(=N\Nc1ccc(S(N)(=O)=O)cc1[N+](=O)[O-])c1cccs1 | 17.3% (active) |
| Nc1c(C(=O)c2cccs2)sc2nsc(SCCN3CCCCC3)c12 | 31.7% (active) |
| c1ccc(-c2nccc(-c3ccc(-n4cnc5ccccc54)cc3)n2)nc1 | 71.7% (active) |
| CCC(=C/c1sc2ccc3ccccc3c2[n+]1C)/C=C1\Sc2ccc3ccccc3c2N1C | 12% (active) |
| NS(=O)(=O)c1ccc(NC(=O)COC(=O)c2c3c(nc4ccccc24)/C(=C\c2ccc4c(c2)OCO4)CCC3)cc1 | -1.18% |
